Source: PubChem BioAssay
HT1080 IDH1KD tx: HT-1080 IDH1 knockdown cell toxicity (counter line). HT-1080 IDH1 knockdown viability, ATP luminescence, 48 h. Potency, µM (series often up to 46.1 µM), inactives show at the top dose activity, negative = toxicity, most hits filed as cytotoxic. 360,000 compounds, 2% hits. AID 686971;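 note: potency is the fitted concentration of half-maximal effect; 0% = DMSO wells and -100% = cell-free medium wells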
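In this qHTS, HT-1080 cells depleted of IDH1 are exposed for 48 h at 37 °C to compound titrations. Toxicity is scored from CellTiter-Glo luminescence, with DMSO as full viability and medium alone as none.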
Giardia killer: Giardia lamblia killing; Giardia lamblia trophozoite viability; activity change, % at 7.66 µM, hits read low; AID 540267; 340,000 compounds, 0.15% hits; in the data active = activity change below about -80%; inconclusive = between about -30% and that limit;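 note: parasites exposed to compound for two days anaerobically before the ATP read; % is set by controls: 0 for no effect and ±100 for the full control effect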
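Each well holds 100 Giardia trophozoites and compound. After two days (48 hrs) at 37 deg C in anaerobic conditions, ATP is quantified by luminescence.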
TGFb SMAD3 inh: TGF-b pathway inhibition; HepG2 CAGA-GFP TGF-b/SMAD3 reporter, GFP fluorescence, 18 h; TGF-beta stimulated, 500 pg/mL final; Potency, µM (series often up to 46.1 µM), for the others: top-dose activity, negative = inhibition, actives largely listed as inhibitors; 410,000 compounds, 1.2% hits; AID 588855; note: potency is the fitted concentration of half-maximal effect; % is set by controls: 0 for no effect and ±100 for the full control effect; nearly all actives have a fitted effect of over 65% in size
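Inhibition was scored as loss of TGF-beta-induced (500 pg/mL final, 18 hours, 37 degrees C) GFP in HEPG2 cells carrying a CAGA-GFP reporter, in DMEM with 1% FBS. Well GFP was summed per cell; Activity was normalised to unstimulated and stimulated DMSO wells, then concentration-response fitting.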
HepG2 tox: HepG2 cytotoxicity, counter-screen for TGF-b inhibitors | HepG2 CAGA-GFP viability, ATP luminescence, 18 h | 410,000 compounds, 0.76% hits | Potency, µM (doses to about 46.1 µM), without a hit: top-dose activity change, negative = cytotoxicity, hits mostly cytotoxic; note: potency is the fitted concentration of half-maximal effect
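CellTiter-Glo luminescence gave cytotoxicity after 18 hours at 37 degrees C. The cells were HepG2 CAGA-GFP in 1% FBS DMEM, stimulated with 500 pg/mL TGF-beta after compound addition. %Activity was normalised to no-cell wells (complete cell-killing) and DMSO (no toxicity), and curves were fitted and classified.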
IL-1B inflam inh: inhibitors of inflammasome signaling (IL-1 beta secretion); THP-1 LPS/ATP IL-1B secretion, AlphaLISA, 16 h; active compounds read low; activity change, % at 57.5 µM; 360,000 compounds, 4.7% hits; in the data active = activity change below about -50%; inconclusive = mostly about -30% to -49%; note: % is set by controls: 0 for no effect and ±100 for the full control effect
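THP-1 cells pretreated 1 hr with compounds (up to 57.5 uM final), then stimulated with LPS (250 ng/mL final) plus ATP (1.25 mM final); secreted IL-1B measured by AlphaLISA after 16 hr, decreased signal indicating inhibition.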
HT1080-NT tox: kills 2HG-producing HT-1080-NT fibrosarcoma cells; HT-1080-NT fibrosarcoma viability, CellTiter-Glo ATP luminescence, 48 h; 360,000 compounds, 1.6% hits; Potency, µM (series often up to 46.1 µM), for the others: at the highest dose activity, negative = less viability, most hits filed as cytotoxic; AID 686970;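 note: NT is the 2HG producing partner of a matched IDH1 knockdown line; potency is the fitted concentration of half-maximal effect; 0% = DMSO-treated cells and -100% = media-only wells without cells; nearly all actives have a fitted effect of over 55% in size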
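Luminescent CellTiter-Glo readout after 48 hours of compound exposure at 37 degrees C defined viability of HT-1080-NT cells. Activity was normalized to DMSO wells and cell-free media wells; concentration-response curves were fitted and assigned curve classes.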
Numbers without * were called inactive; ? = inconclusive; · = no result shown. Shown are actives, neighbours in structure and some others; about 6.5% of the full set was active somewhere. Unless noted, calls come from the whole dose curve; as a rule, active = well fitted curve in the direction sought with a large enough effect; inconclusive = small, poorly fitted or top-dose-only effect, or another doubt; inactive = no such curve, though single readings can be large; an effect the other way counts as inactive or inconclusive.

SMILES | HT1080 IDH1KD tx | Giardia killer | TGFb SMAD3 inh | HepG2 tox | IL-1B inflam inh | HT1080-NT tox
CS(=O)(=O)Nc1cccc(NC(=O)C2Cc3c(-c4ccco4)ccnc3O2)c1 (configuration not stated) | ? | · | -6% | -55% | 0 | 18µM*
CCOC(=O)c1c(C)[nH]c(C)c1C(=O)COC(=O)c1ccc(Cl)c(S(=O)(=O)NCc2ccccc2)c1 | 23µM* | 11 | -13% | -26% | 78 | 18µM*
C[C@@H]1CCCCO[C@@H](CN(C)Cc2ccc(C(F)(F)F)cc2)[C@@H](C)CN([C@H](C)CO)C(=O)c2cc(N(C)C)ccc2O1 | -29% | · | ? | -25% | -53* | -28%
COc1ccccc1CC(=O)Nc1ccc2c(c1)C(=O)NC2=O | -2% | -8 | 4% | -9% | 14 | 2%
Cc1cccc(NC(=S)N/N=C/C(C)c2ccccc2)c1C (configuration not stated) | -28% | 1 | 1% | -2% | -103* | -3%
CS(=O)(=O)c1ccccc1C(=O)Nc1cc(Cl)ccc1-n1cncn1 | 3% | -12 | ? | -12% | -1 | -2%
COc1ccccc1-c1c(-c2ccc(OCC(=O)NN)cc2O)n[nH]c1C(F)(F)F | -4% | 15 | -14% | -27% | -23 | -6%
CN(C)c1ccc(/C=C\C=C/c2ccnc3ccccc23)cc1 | · | · | 8.9µM* | -32% | · | ·
O=C(CCCN1C(=O)/C(=C\c2ccccc2)SC1=S)Nc1ccc(O)cc1 | 15µM* | 14 | ? | -7% | -105* | 23µM*
CC(=O)c1cccc(NC(=O)C2Cc3c(-c4ccc5c(c4)OCO5)ccnc3O2)c1 (configuration not stated) | -25% | · | 5% | -39% | -18 | -5%
O=C(CN1CCCC1)Nc1ccc2c(c1)CCC2 | -5% | 0 | 12% | -28% | 2 | -2%
COc1cccc(NC(CNS(=O)(=O)c2ccc(C)cc2)c2ccccc2)c1 (configuration not stated) | · | · | 14µM* | -94% | · | ·
Cc1ccc2nsnc2c1NC(=O)Cc1ccc(Cl)cc1 | 8% | -23 | -5% | -8% | 8 | 8%
Cc1ccc(NC(=O)OCc2cn(-c3ccc(Cl)cc3)nn2)cc1 | -1% | 8 | -11% | -11% | 31 | -1%
COc1ccc(C2CC(O)(c3ccccc3)Oc3c(C)ccc(C(C)C)c32)cc1 (configuration not stated) | · | 9 | 16µM* | -33% | · | ·
CCCCOC(=O)Cc1c(O)c2ccccc2[nH]c1=O | 9% | 9 | -3% | -3% | 24 | 5%
CN1CCO/C1=C(\C(Cl)=C(Cl)Cl)[N+](=O)[O-] | 20% | 37 | 30% | 0% | -8 | 22%
Cc1cc(C)nc(NC(=O)/C=C/c2ccccc2Cl)n1 | 8% | 12 | -6% | 1% | ? | 17%
O=C1[C@@H](Oc2ccccc2)[C@@H](c2cccnc2)N1c1ccccc1 | 21µM* | -16 | -16% | -19% | -5 | ?
O=C(c1cccc(C(F)(F)F)c1)C1CCCN(Cc2cccc(OCCO)c2)C1 (configuration not stated) | -27% | 1 | ? | -1% | -62* | -9%
C/C=C(/C)C(=O)O[C@H]1CC(C)=CC(=O)[C@@]2(C)CC[C@@](O)(C(C)C)[C@H]12 | · | ? | 0% | -13% | · | ·
CN(CC(=O)Nc1cccc(C#N)c1)S(=O)(=O)c1cc2c(cc1Cl)NC(=O)CO2 | · | · | 0% | -11% | · | ·
CS/C(N)=N/N=C/c1ccc2c(c1)OCO2 | -7% | -3 | 9% | -7% | -14 | -4%
CCN1CCN(c2c(/C=C3\SC(=S)N(Cc4ccco4)C3=O)c(C)c(C#N)c(=O)n2C)CC1 | ? | -10 | 122% | -4% | 123 | 16µM*
C(#CCN1CCCC1)CC(c1ccccc1)c1ccccc1 | ? | -25 | ? | -47% | -64* | ?
SMILES | HT1080 IDH1KD tx | Giardia killer | TGFb SMAD3 inh | HepG2 tox | IL-1B inflam inh | HT1080-NT tox
C[C@H](CO)N1C[C@H](C)[C@@H](CN(C)S(=O)(=O)c2ccc(F)cc2)Oc2ccc(NS(=O)(=O)c3ccc(F)cc3)cc2C1=O | 0% | -9 | ? | -72% | -7 | 9%
COc1ccc(C(=O)/C=C/c2ccccc2F)c(OC(=O)c2ccc([N+](=O)[O-])cc2)c1 | -29% | 11 | -16% | -3% | -101* | -5%
COc1ccccc1NC(=O)CSc1nnc(CNC(=O)c2ccco2)o1 | 15% | -1 | 0% | 6% | 5 | 10%
S=C1SCN(Cc2ccccc2)CN1Cc1ccccc1 | 8% | 2 | ? | -52% | -22 | 9%
O=C(/C(=C/O)N=Nc1ccccc1Cl)c1ccccc1 | 15µM* | -12 | ? | -32% | -99* | 13µM*
COc1ccc(Nc2cc(Nc3cc(OC)c(OC)c(OC)c3)ncn2)cc1 | -8% | -6 | -17% | -23% | -80* | -23%
CC(C)(C)c1ccc2c(c1)OC(C(=O)N/N=C\c1ccncc1)CO2 (configuration not stated) | -25% | 10 | -12% | 20µM* | · | -7%
COc1ccc(CNC(=O)c2cccc3c(-c4cccc(C(N)=O)c4)coc23)cc1OC | 5.8µM* | · | -8% | -31% | 52 | ?
CC(=O)O[C@@H]1[C@H]2[C@@H](C[C@@H](C)[C@@H]3C=CC(=O)[C@@]13C)OC(=O)[C@@H]2C | -6% | 21 | -1% | -25% | ? | 2%
C[C@]12c3[nH]c4ccc(Cl)cc4c3CCN1C(=O)[C@@H](CC(=O)NCCCn1ccnc1)C[C@@H]2C(=O)N1CCCCC1 | -5% | -4 | -26% | -11% | 0 | -7%
Cc1ccc(O)c(CNCCNCc2cc(C)ccc2O)c1 | ? | 5 | ? | -64% | 117 | ?
CC(/C=N/NC(=O)c1nnn(-c2nonc2N)c1C(C)C)=C\c1ccccc1 | 0% | 0 | 16µM* | -38% | -11 | -27%
CCN(C(=O)CSc1nc(-c2cccs2)nc2ccccc12)C1CCS(=O)(=O)C1 (configuration not stated) | -7% | -5 | -7% | 13% | -93* | -9%
CC1=C(C(=O)OCC2CCCCC2)C(c2ccc(Cl)cc2)CC(=O)N1 (configuration not stated) | · | · | ? | 13µM* | · | ·
